One test relates to RARb homodimer (NR concentration 270 nM). As to the kind of experiment: PBM binding z-score (relative to random genomic background probes); higher = stronger binding; sequences stand for … in GC…GCGATTGACAGCGTAGAATGAAGG
The essentials: (§1)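 Binding z-scores were set against random background probes. The data came from custom Agilent 4×180K protein-binding microarrays carrying double-stranded probes with 34-nt variable regions, incubated 1 h with ligand-free nuclear receptor dimers. Partner-specific antibodies detected binding, and scanned fluorescence was regression-normalized.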
TCTATTAGTTGATTAGGGCATCCGAAACAGCGGA had a PBM binding z-score of 0.405.

On to ACTATTTGTTGACTTAGGGCAACCGATACGACGC, for which the PBM binding z-score was 1.01.

Sequence ACTAGCAGGCCAAGGGTCACTTAAGATTAGTCCG returned a PBM binding z-score of 3.52.

In the case of GATACAGGGTCAAGGCCAGACTACGCGTATTGAT, the PBM binding z-score was determined as 3.74.

TCAATGAGGTTAAAGATCAGGGAACGTGGCGTCG: the PBM binding z-score stood at 0.614.

GATACAGGGTCAACGCCAGAGTACGCGTATTGAT yielded a PBM binding z-score of 3.62.

In turn, CGTCCAAGTTCAGCAGGTCAGTGAAAGCGACGTG registered a PBM binding z-score of 3.8.

The sequence TGAATGAGGTTATAAGATCAGGGAACGTTGCAAA returned a PBM binding z-score of 0.0745.

For ACTATTAGTTGACTTAGGGAAACCGATACGACGC, the PBM binding z-score is -0.158.

The sequence AGTACAGGGTCACTAGGCCAGAGTAGGTACGAAT showed a PBM binding z-score of 3.49.

In turn, GGGACGAGGGCAAGTTGATAGCAGAGTTTGATGG displayed a PBM binding z-score of 1.99.

Take TGAATGAGGTTAAAGATCAGGGCACGTGGCGTCG: the PBM binding z-score was determined as 1.91.

In turn, ACTCGGAGGACAAAGGGCAGAGCTACGCCAGTGA registered a PBM binding z-score of 1.69.

Turning to TCATATAGGTAATACAGGTGAAGGTCGGCATCTA, the PBM binding z-score was 2.

Turning to TATAGCAGGCCAGAGGGTCACTCAAGAGGTACGG, the PBM binding z-score came to 2.58.

For TCTATTAGATGAAGGGCAACCGACGAGTCCGTTT, the PBM binding z-score came to 1.1.

CCTACTGGGCCTCGAAAGGTCATTGATTCAGTGA showed a PBM binding z-score of 4.35.

TCTAGTAGATCAATAGAGGTTAAGAAAGTGCGCT displayed a PBM binding z-score of 1.38.

Turning to AGTCAAAGTTCACTAAGTAACGTAAGATTCAGCT, the PBM binding z-score amounted to 3.31.

AGAACTAGGGCAATGAGTTGATAGCACGGGTGGC showed a PBM binding z-score of 0.411.

As for TCAAGCAGGCCAGAGGGTCACTCAAGAGGTACGG, the PBM binding z-score was 2.73.

The sequence TCTATTAGTCGAAGGGCAACCGACGAGTCCGTTT returned a PBM binding z-score of 1.15.

Sequence CGTCAAAGTACAACTAAGGTAACGTAAAGCACGC came in with a PBM binding z-score of 1.16.

In the case of GCTCGGAGGACAAGGTCAGAGATTTGTCCGTAGA, the PBM binding z-score is 2.83.

As to ATCTCTAGGAAACAAGTTCAGTGAAAGAGAGGAC, the PBM binding z-score was 1.32.

In turn, CCGACTGGGGCAGAACGGTTACCATACCATCCGG displayed a PBM binding z-score of 0.0428.

GCTCGGAGGACAAGGTCAGAGCATTGTCCGTAGA registered a PBM binding z-score of 3.1.

GCAACGAGGGCAAGTTGATAGCAGAGTTTGATGG showed a PBM binding z-score of 1.66.

In the case of TCTATTAGTTGATTAGGCCAACCGAAACAGCGGA, the PBM binding z-score worked out at 0.54.

TCATATAGGTAGACAGGTGAAAGTCCGTAAGTTA: the PBM binding z-score worked out at 0.985.

In turn, TCTCGGAGGACACGAAGGTCAGAACTTTCCAGAG displayed a PBM binding z-score of 3.24.

As for TCCGACAGGTGAAGGTAACTCAGGTACGCAGTCG, the PBM binding z-score was found to be 0.334.

Sequence GCTTGTAGATCATGGTTAAGAAAGACTAAGCTAA returned a PBM binding z-score of -0.707.

With CCGACTGGGGCAGGGTTACCATAACGCACAGCCA, the PBM binding z-score was 1.

In the case of GCTTGTAGATCAAGGGTAAGAAAGACTAAGCTAA, the PBM binding z-score is -0.585.

Sequence TTACCAAGGTGAGCTGAGGTCGTTGAACCAACTC returned a PBM binding z-score of 1.77.

For CTACCAAGGTGAACAAGGGCGTTGATTACTATTC, the PBM binding z-score came to 1.26.

Sequence TATAGTTGGTCAAAGGTCACACACTCGAAATGCG gave a PBM binding z-score of 5.04.

As for CAAACTAGGTTAAAGGTCAAAGTCGAGCCAACCA, the PBM binding z-score came to 4.47.

AGAACGAGGGCACGCTGAGTTCATAGCAGAGTAG: the PBM binding z-score was 2.79.

Another test deals with RARg:RXRa (NR concentration 270 nM, RXRa partner concentration 90 nM). Described as above. The essentials: as §1
In the case of TCTATTAGTTGATTAGGGCATCCGAAACAGCGGA, the PBM binding z-score worked out at 0.611.

ACTATTTGTTGACTTAGGGCAACCGATACGACGC: the PBM binding z-score was 0.754.

Sequence ACTAGCAGGCCAAGGGTCACTTAAGATTAGTCCG registered a PBM binding z-score of 4.12.

GATACAGGGTCAAGGCCAGACTACGCGTATTGAT returned a PBM binding z-score of 5.51.

As to TCAATGAGGTTAAAGATCAGGGAACGTGGCGTCG, the PBM binding z-score is 2.41.

The sequence GATACAGGGTCAACGCCAGAGTACGCGTATTGAT showed a PBM binding z-score of 5.79.

As to CGTCCAAGTTCAGCAGGTCAGTGAAAGCGACGTG, the PBM binding z-score is 3.81.

For TGAATGAGGTTATAAGATCAGGGAACGTTGCAAA, the PBM binding z-score came out at 1.3.

ACTATTAGTTGACTTAGGGAAACCGATACGACGC yielded a PBM binding z-score of 0.158.

AGTACAGGGTCACTAGGCCAGAGTAGGTACGAAT yielded a PBM binding z-score of 5.25.

In the case of GGGACGAGGGCAAGTTGATAGCAGAGTTTGATGG, the PBM binding z-score was 1.89.

For the sequence TGAATGAGGTTAAAGATCAGGGCACGTGGCGTCG, the PBM binding z-score is 2.84.

As to ACTCGGAGGACAAAGGGCAGAGCTACGCCAGTGA, the PBM binding z-score is 1.81.

TCATATAGGTAATACAGGTGAAGGTCGGCATCTA registered a PBM binding z-score of 1.13.

Sequence TATAGCAGGCCAGAGGGTCACTCAAGAGGTACGG yielded a PBM binding z-score of 2.61.

TCTATTAGATGAAGGGCAACCGACGAGTCCGTTT gave a PBM binding z-score of 0.508.

For CCTACTGGGCCTCGAAAGGTCATTGATTCAGTGA, the PBM binding z-score is 4.09.

Sequence TCTAGTAGATCAATAGAGGTTAAGAAAGTGCGCT came in with a PBM binding z-score of 0.728.

In the case of AGTCAAAGTTCACTAAGTAACGTAAGATTCAGCT, the PBM binding z-score turned out to be 4.63.

As to AGAACTAGGGCAATGAGTTGATAGCACGGGTGGC, the PBM binding z-score was 0.47.

Turning to TCAAGCAGGCCAGAGGGTCACTCAAGAGGTACGG, the PBM binding z-score came to 2.61.

In the case of TCTATTAGTCGAAGGGCAACCGACGAGTCCGTTT, the PBM binding z-score was 0.394.

CGTCAAAGTACAACTAAGGTAACGTAAAGCACGC: the PBM binding z-score turned out to be 1.03.

For the sequence GCTCGGAGGACAAGGTCAGAGATTTGTCCGTAGA, the PBM binding z-score was found to be 2.84.

Regarding ATCTCTAGGAAACAAGTTCAGTGAAAGAGAGGAC, the PBM binding z-score was 1.

Sequence CCGACTGGGGCAGAACGGTTACCATACCATCCGG showed a PBM binding z-score of -0.0938.

Sequence GCTCGGAGGACAAGGTCAGAGCATTGTCCGTAGA showed a PBM binding z-score of 3.37.

With GCAACGAGGGCAAGTTGATAGCAGAGTTTGATGG, the PBM binding z-score came out at 1.61.

The sequence TCTATTAGTTGATTAGGCCAACCGAAACAGCGGA showed a PBM binding z-score of 0.339.

TCATATAGGTAGACAGGTGAAAGTCCGTAAGTTA gave a PBM binding z-score of 0.378.

In turn, TCTCGGAGGACACGAAGGTCAGAACTTTCCAGAG showed a PBM binding z-score of 2.59.

With TCCGACAGGTGAAGGTAACTCAGGTACGCAGTCG, the PBM binding z-score came to 0.325.

In the case of GCTTGTAGATCATGGTTAAGAAAGACTAAGCTAA, the PBM binding z-score is -0.198.

In turn, CCGACTGGGGCAGGGTTACCATAACGCACAGCCA yielded a PBM binding z-score of 0.693.

Take GCTTGTAGATCAAGGGTAAGAAAGACTAAGCTAA: the PBM binding z-score is -0.317.

Sequence TTACCAAGGTGAGCTGAGGTCGTTGAACCAACTC yielded a PBM binding z-score of 1.21.

In turn, CTACCAAGGTGAACAAGGGCGTTGATTACTATTC had a PBM binding z-score of 1.

On to TATAGTTGGTCAAAGGTCACACACTCGAAATGCG, for which the PBM binding z-score worked out at 7.01.

In the case of CAAACTAGGTTAAAGGTCAAAGTCGAGCCAACCA, the PBM binding z-score worked out at 7.04.

AGAACGAGGGCACGCTGAGTTCATAGCAGAGTAG: the PBM binding z-score worked out at 4.31.

(Values after the supplement of paper PMC6555819.)
